Results from PubChem BioAssay (EPA / NIEHS).
Calls of active or inactive are those of the source. Rule for the calls: active = hit-call score of the fitted dose curve at least 0.9, where 1 is the maximum; inactive = score below 0.9.

Assays:
[1] = read-out: Urokinase-type plasminogen activator receptor (uPAR), PLAUR (gene 5329); test: BSK_4H_uPAR: BioMAP Diversity Plus: 4H Assay for Urokinase-type plasminogen activator receptor (uPAR) Biomarker Activity (AID 2283030); conditions: primary human endothelial cells (HUVEC); actives raise or lower the signal
Procedure, shortened: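 HUVEC, 24 h post-dose; uPAR by ELISA; bidirectional fit vs DMSO baseline.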

[2] = read-out: Vascular endothelial growth factor receptor 2 (Homo sapiens) (UniProt P35968); test: BSK_4H_VEGFRII: BioMAP Diversity Plus: 4H Assay for Vascular endothelial growth factor receptor 2 (VEGFR2) Biomarker Activity (AID 2283031); conditions: primary human endothelial cells (HUVEC); actives raise or lower the signal
Procedure, shortened: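 HUVEC (human primary), 4H system; 24 h post-dose; VEGFRII by ELISA; bidirectional curve fit vs DMSO baseline; gain or loss of signal scored.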

[3] = read-out: Human Leukocyte Antigen - DR isotype (HLADR), HLA-DRA (gene 3122); test: BSK_BE3C_HLADR: BioMAP Diversity Plus: BE3C Assay for Human Leukocyte Antigen - DR isotype (HLADR) Biomarker Activity (AID 2283032); conditions: primary human bronchial epithelial cells; actives raise or lower the signal
Procedure, shortened: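 Human primary bronchial epithelial cells in the BE3C system were exposed to chemicals for 24 h, after which HLA-DR levels were quantified by ELISA. Activity was fitted bidirectionally, gain or loss of signal, against DMSO as negative control and baseline.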

[4] = read-out: Vascular cell adhesion molecule 1 (VCAM1), VCAM1 (gene 7412); test: BSK_4H_VCAM1: BioMAP Diversity Plus: 4H Assay for Vascular cell adhesion molecule 1 (VCAM1) Biomarker Activity (AID 2283033); conditions: primary human endothelial cells (HUVEC); actives raise or lower the signal
Procedure, shortened: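 Primary human umbilical vein endothelial cells were exposed to chemicals for 24 h, after which VCAM-1 was quantified by ELISA. Responses were fitted bidirectionally against DMSO as negative control and activity baseline.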

[5] = read-out: Interferon-gamma inducible Protein 10 (IP10), CXCL10 (gene 3627); test: BSK_BE3C_IP10: BioMAP Diversity Plus: BE3C Assay for Interferon-gamma inducible Protein 10 (IP10) Biomarker Activity (AID 2283034); conditions: primary human bronchial epithelial cells; actives raise or lower the signal
Procedure, shortened: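 Human primary bronchial epithelial cells were exposed to chemicals for 24 hours, after which IP-10 levels were measured by ELISA. Data were fitted bidirectionally against DMSO, which served as the negative control and activity baseline.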

[6] = read-out: Transforming growth factor beta 1 (TGFb1), TGFB1 (gene 7040); test: BSK_BE3C_TGFb1: BioMAP Diversity Plus: BE3C Assay for Transforming growth factor beta 1 (TGFb1) Biomarker Activity (AID 2283036); conditions: primary human bronchial epithelial cells; actives raise or lower the signal
Procedure, shortened: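 Human primary bronchial epithelial cells (BE3C system) were dosed with chemical and TGF-b1 levels measured by ELISA at 24 h. Activity was fitted bidirectionally relative to DMSO negative control as baseline.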

[7] = read-out: Plasminogen activator inhibitor-1 (PAI1), SERPINE1 (gene 5054); test: BSK_BE3C_PAI1: BioMAP Diversity Plus: BE3C Assay for Plasminogen activator inhibitor-1 (PAI1) Biomarker Activity (AID 2283037); conditions: primary human bronchial epithelial cells; actives raise or lower the signal
Procedure, shortened: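 Human primary bronchial epithelial cells were exposed to chemical for 24 h, then PAI-1 was quantified by ELISA. Activity was fitted bidirectionally relative to the DMSO negative control baseline.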

[8] = read-out: urokinase plasminogen activator (uPA), PLAU (gene 5328); test: BSK_BE3C_uPA: BioMAP Diversity Plus: BE3C Assay for urokinase plasminogen activator (uPA) Biomarker Activity (AID 2283038); conditions: primary human bronchial epithelial cells; actives raise or lower the signal
Procedure, shortened: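 ELISA read-out of uPA in human lung primary bronchial epithelial cultures, 24 h post-dosing. Gain or loss of signal fitted bidirectionally relative to DMSO baseline; cytotoxicity checked in parallel cultures via SRB total protein stain.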

[9] = read-out: Urokinase-type plasminogen activator receptor (uPAR), PLAUR (gene 5329); test: BSK_BE3C_uPAR: BioMAP Diversity Plus: BE3C Assay for Urokinase-type plasminogen activator receptor (uPAR) Biomarker Activity (AID 2283039); conditions: primary human bronchial epithelial cells; actives raise or lower the signal
Procedure, shortened: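 Primary human bronchial epithelial cells were dosed with chemical and harvested 24 h later; uPAR was quantified by ELISA. Activity was fitted bidirectionally against DMSO as negative control and baseline.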

[10] = read-out: Interleukin-6 (IL6), IL6 (gene 3569); test: BSK_CASM3C_IL6: BioMAP Diversity Plus: CASM3C Assay for Interleukin-6 (IL6) Biomarker Activity for (AID 2283040); conditions: primary human coronary artery smooth muscle cells; actives raise or lower the signal
[11] = read-out: Tissue plasminogen activator (tPA), PLAT (gene 5327); test: BSK_BE3C_tPA: BioMAP Diversity Plus: BE3C Assay for Tissue plasminogen activator (tPA) Biomarker Activity (AID 2283041); conditions: primary human bronchial epithelial cells; actives raise or lower the signal
Procedure, shortened: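 Human primary bronchial epithelial cells were dosed with chemical and tPA biomarker levels measured by ELISA 24 hours later. Activity was fitted bidirectionally against DMSO as negative control and baseline.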

[12] = read-out: Interleukin-8 (IL8), CXCL8 (gene 3576); test: BSK_CASM3C_IL8: BioMAP Diversity Plus: CASM3C Assay for Interleukin-8 (IL8) Biomarker Activity (AID 2283042); conditions: primary human coronary artery smooth muscle cells; actives raise or lower the signal;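 note: IL-8 protein level quantified by ELISA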
[13] = read-out: Human Leukocyte Antigen - DR isotype (HLADR), HLA-DRA (gene 3122); test: BSK_CASM3C_HLADR: BioMAP Diversity Plus: CASM3C Assay for Human Leukocyte Antigen - DR isotype (HLADR) Biomarker Activity (AID 2283043); conditions: primary human coronary artery smooth muscle cells; actives raise or lower the signal;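 note: cell-surface HLA-DR protein level quantified by ELISA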
[14] = read-out: Macrophage colony-stimulating factor (MCSF), CSF1 (gene 1435); test: BSK_CASM3C_MCSF: BioMAP Diversity Plus: CASM3C Assay for Macrophage colony-stimulating factor (MCSF) Biomarker Activity (AID 2283044); conditions: primary human coronary artery smooth muscle cells; actives raise or lower the signal;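 note: M-CSF protein amount quantified by ELISA after 24 h exposure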
[15] = read-out: Low-density lipoprotein receptor (LDLR), LDLR (gene 3949); test: BSK_CASM3C_LDLR: BioMAP Diversity Plus: CASM3C Assay for Low-density lipoprotein receptor (LDLR) Biomarker Activity (AID 2283045); conditions: primary human coronary artery smooth muscle cells; actives raise or lower the signal;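 note: LDLR protein level on the cell surface quantified by ELISA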
[16] = read-out: Monocyte Chemoattractant Protein-1 (MCP1), CCL2 (gene 6347); test: BSK_CASM3C_MCP1: BioMAP Diversity Plus: CASM3C Assay for Monocyte Chemoattractant Protein-1 (MCP1) Biomarker Activity (AID 2283046); conditions: primary human coronary artery smooth muscle cells; actives raise or lower the signal;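 note: MCP-1 level quantified by ELISA 24 h after dosing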
[17] = BSK_CASM3C_Proliferation: Cell Proliferation Assessment in the BioMAP Diversity Plus: CASM3C Assay (AID 2283047); conditions: primary human coronary artery smooth muscle cells;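 note: sulforhodamine B total protein stain as relative cell number at 560 nm; sub-confluent cells exposed 48 h before staining; fitted both ways against DMSO so gain or loss of cell number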
[18] = read-out: Monokine induced gamma interferon (MIG), CXCL9 (gene 4283); test: BSK_CASM3C_MIG: BioMAP Diversity Plus: CASM3C Assay for Monokine induced gamma interferon (MIG) Biomarker Activity (AID 2283048); conditions: primary human coronary artery smooth muscle cells; actives raise or lower the signal;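 note: MIG protein level measured by ELISA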
[19] = read-out: serum amyloid A (SAA), SAA1 (gene 6288); test: BSK_CASM3C_SAA: BioMAP Diversity Plus: CASM3C Assay for serum amyloid A (SAA) Biomarker Activity (AID 2283049); conditions: primary human coronary artery smooth muscle cells; actives raise or lower the signal;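 note: SAA protein level quantified by ELISA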

Measured: AC50

N#Cc1ccc(N(CC(N)=O)CC(F)(F)F)cc1C(F)(F)F
inactive: [1] | [2] | [3] | [4] | [5] | [6] | [7] | [8] | [9] | [10] | [11] | [12] | [13] | [14] | [15] | [17] | [18] | [19]
active: [16] 335 nM

Cc1cccc(C)c1N
inactive: [1] | [2] | [3] | [4] | [5] | [6] | [7] | [8] | [9] | [10] | [11] | [12] | [13] | [14] | [15] | [16] | [17] | [18] | [19]

CCC(C)(CC)c1cc(NC(=O)c2c(OC)cccc2OC)on1
inactive: [1] | [2] | [3] | [4] | [5] | [6] | [7] | [8] | [9] | [10] | [11] | [12] | [13] | [14] | [15] | [16] | [17] | [18] | [19]

CCNc1nc(NC(C)C)nc(SC)n1
inactive: [1] | [2] | [3] | [4] | [5] | [7] | [8] | [9] | [10] | [11] | [12] | [13] | [14] | [15] | [16] | [17] | [18] | [19]

O=NN(c1ccccc1)c1ccccc1
inactive: [1] | [2] | [3] | [4] | [5] | [7] | [8] | [9] | [10] | [11] | [12] | [13] | [14] | [15] | [16] | [17] | [18] | [19]

CCCCCCCCOC(=O)c1ccccc1C(=O)OCCCCCCCC
inactive: [2] | [3] | [4] | [5] | [7] | [8] | [9] | [10] | [11] | [12] | [13] | [14] | [15] | [16] | [17] | [18] | [19]
active: [1] 3.7 µM

C[C@]12CCC(=O)C=C1CC[C@@H]1[C@@H]2CC[C@@]2(C)[C@H]1CC[C@]2(C)O
inactive: [1] | [2] | [3] | [4] | [5] | [7] | [8] | [9] | [10] | [11] | [12] | [13] | [14] | [15] | [16] | [17] | [18] | [19]

Oc1ccc(C(c2ccc(O)cc2)(C(F)(F)F)C(F)(F)F)cc1
inactive: [2] | [10] | [12] | [13] | [14] | [16] | [18]
active: [1] 32.5 µM | [3] 20.1 µM | [4] 29.3 µM | [5] 24.1 µM | [6] 28.5 µM | [7] 21.4 µM | [8] 38.2 µM | [9] 38.1 µM | [11] 21.8 µM | [17] 20 µM | [19] 37.6 µM

CN(C)c1nc(=O)n(C2CCCCC2)c(=O)n1C
inactive: [1] | [2] | [3] | [4] | [5] | [7] | [8] | [9] | [10] | [11] | [12] | [13] | [14] | [15] | [16] | [17] | [18] | [19]

Cc1ccccc1O
inactive: [1] | [2] | [3] | [4] | [5] | [7] | [8] | [9] | [10] | [11] | [12] | [13] | [14] | [15] | [16] | [17] | [18] | [19]

CC(C)(O)C(=O)Nc1ccc([N+](=O)[O-])c(C(F)(F)F)c1
inactive: [1] | [2] | [3] | [4] | [7] | [8] | [9] | [11] | [12] | [13] | [14] | [15] | [16] | [17] | [18] | [19]
active: [5] 24.6 µM | [10] 29.1 µM
